Measurements taken from the supplement of paper PMC11417369.
The full ranking holds about 25,000 sequences; the median of “ln(normalized median fluorescence intensity)” is about 7.1, and the highest 2% start at about 10. For the sample, the highest values were picked, then their nearest neighbours and some sequences at random.

tested on: PfSIP2 AP2 domain 1 (GST-tagged); assay: gcPBM binding intensity (ln(normalized median fluorescence intensity)); higher = stronger DNA binding
How it was run: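 The highest Masliner-normalised natural-log median intensity across replicate spots of either probe orientation is reported as binding intensity. GST-tagged P. falciparum DNA-binding domains expressed in E. coli were applied for 1 h to an Agilent 4 × 180k array of primer-extended double-stranded 36-bp intergenic genomic probes plus negative controls, and bound protein was detected with Alexa488 anti-GST antibody and scanned at 488 nm.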

| Sequence | gcPBM binding intensity (ln) |
| --- | --- |
| ACACTTAAATATTGTTGTACAAAATGATAAAATGTA [XGTACX_site4588] | 7.13 |
| TTTTTTAAATATTATTTTTATGAGTAAATATATTAT [GTGCAC_negctrl_site277] | 6.71 |
| TATGTGCACCCATGTACATGCGGACATATGTTATAT [TGCATGCA_site383] | 12 |
| TTTATTAATAAAAAGGTGCAATCAGGAAAAATTATC [GTGCAC_site9626] | 10.8 |
| AATAGAACAAATAAAACACACACATATATATATATA [CACACA_site8893] | 9.42 |
| CCATTTTAAATATGCACACAGATGCACTAACCCATT [CACACA_site1883] | 10.7 |
| TACATAAATTTTAATACATGCAAATAAAATATATAA [TGCATGCA_site131] | 6.94 |
| TGTATGTTTGGGTGCACACATAAATATTATATATAG [CACACA_site3397] | 12.2 |
| AAAAAAAAAACATACACACACACAAATATTTATATA [CACACA_site437] | 6.94 |
| AATATAATATAATGCACACATAAACAAAAAAAAAAT [CACACA_site1304] | 7.53 |
| ATATATTATATATATTTTAAGTAATTTGCAAAAAAT [GTGCAC_negctrl_site361] | 7.01 |
| TATTTTTTATATTTATTTATTTAAAGGAGCTTTTCT [GTGCAC_negctrl_site293] | 6.67 |
| TTTGAATCCTTATATACACACATTATGTAATATTAT [CACACA_site561] | 7.1 |
| TTATAGCCTGTGAAGAGTACATTTTTATTTTTTATT [XGTACX_site4105] | 6.85 |
| TTTTTCTAATTATGCACACATATCAAAATATTCAAT [CACACA_site2749] | 9.18 |
| ATATATATATATATAGTGCATAATGTTTTAATAGAT | 9.54 |
| ATATATATATTATATGCACACTAATAAGACTATTTA [CACACA_site5880] | 9.55 |
| ACAAAAAGTTACATACGTACGTAAAATTGTAATAAA [XGTACX_site2358] | 6.96 |
| TTATTAAATTCATAAGTGCATTTATGATTAATTTTT [GTGCAC_site9749] | 9.08 |
| CTTTTAAATTATTTTTGTACATAATTATATATATAT [XGTACX_site4128] | 8.44 |

| Sequence | gcPBM binding intensity (ln) |
| --- | --- |
| TTCATTGTGTTAACGGTGCATATATTTTTTCACCGT [GTGCAC_site9464] | 10.3 |
| TAAAATATTATCTACGCACACATTAAAATAAAAAAA [CACACA_site3709] | 7.17 |
| GTGTGAAACATAAACACACACAAAAAGAAAAAATAG [CACACA_site1227] | 6.91 |
| TAAAGAAAAATATAAAGTACAAAAATAAAAAAAATA [XGTACX_site8226] | 6.93 |
| AAAAATAAATATACATGTACATAATAATAATATATA [XGTACX_site8359] | 6.97 |
| TGTGTATATATGCTGGTGCAACTTTAAAAAATAATC | 10.1 |
| TTTTTTTTTTTTTTGGTGCAGTTCACATATTATATA [GTGCAC_site9996] | 9.48 |
| TGTATATAATCGAGTGCACACACAAAAAAAAAGTGA [CACACA_site8417] | 10.4 |
| ATCATATTTATGTTGGTGCATTATACATAAAGTTTA [GTGCAC_site9574] | 10.2 |
| ATATATATATTTTATGCATGTTCATTTTCTATATTT [TGCATGCA_site442] | 8.1 |
| GTATATAAATAAATAGTGCATTATTAAAAATAATGT | 9.36 |
| AAAAAAAAAAGAAATTGTACTTTTTGTTTAATAATT [XGTACX_site4681] | 6.65 |
| CATACATTATAAGATACATGCATATATCTGAACATA [TGCATGCA_site797] | 7.02 |
| ATATATATATAAAGTTGTACATTTTTTATTTTTTCA [XGTACX_site7847] | 9.04 |
| TGTACGTTTTATAACACACACACAAAAAAAAAAAAA [CACACA_site3875] | 7.09 |
| AAAATATAAATTCATGTGCACATATATATTTTGTTA [GTGCAC_site9782] | 8.24 |
| TTAAAAATGTGTGTGCGTACATAATATTTCGAAAAA [XGTACX_site8197] | 7.03 |
| CATCATCTTTTAAAGGTGCATAATAATATTGTTAAT | 11.1 |
| TATATATATATGTGCACACATAAAGATATTATTTTT [CACACA_site3733] | 9.51 |
| TATATATAATTCATACATTTTAAATATATTTATTTA [CACACA_negctrl_site840] | 7.01 |

| Sequence | gcPBM binding intensity (ln) |
| --- | --- |
| TATTTTAACATTAGGTGTACATACAAAAATAAAAAT [XGTACX_site8577] | 7.37 |
| GTTATATTTAAAATAGTGCAATAAAAATAATAATAT | 8.42 |
| AAAAAAAAAAAAAAAGCACACATATAAATATGAATA [CACACA_site8391] | 7.5 |
| TTCAAACATATTAATTGTACATACAACAAAACCATG [XGTACX_site5149] | 7.13 |
| TTTATTTTATCATTTGCACACGCACCCAGACATAAA [CACACA_site4347] | 10.8 |
| AGTGTGTGTAATAAAGTGCATTAAAAATGACACGTA | 8.55 |
| ATATAAATTGGCAATAGTACATAAAGGCATAGAAAG [XGTACX_site2674] | 7.31 |
| TATATAATATATATAGTGCATAAGTTCAAAAGAATA [GTGCAC_site9805] | 8.73 |
| CATAAATAAGCTTTAGTGCATTATATTTAAATTTTT | 7.29 |
| TAAACATAAATATGCACACATATACATATATTCATA [CACACA_site2667] | 7.34 |
| TTATGGTGCATGAAATCACACATTGATATATATGCT [CACACA_site5352] | 11.3 |
| TATATATATATATATGCATGTACATATATTTGTTAT [TGCATGCA_site379] | 9.76 |
| ATTATGTACAAAATGGTGCAATATTATACATATATA [GTGCAC_site9468] | 10.4 |
| ATATATTATGGGTGTGCACACAATATTTATATGTTC [CACACA_site2270] | 8.64 |
| ATATTTAACAGGTTAAAAATATAAACAAATAAATAA [CACACA_negctrl_site907] | 6.85 |
| TCATAGGGGTAGAAGGTGCAATAAAAAAGAAGAAAA | 10.7 |
| TTGTTCATATTTTTTATTGTGTTAATATTTATAAAA [GTGCAC_negctrl_site423] | 7.28 |
| TTATACCATATTTATAGTACGTACAAATAAATCAAT [XGTACX_site4975] | 7.3 |
| TCTGTAAATACGTGCACACACAAATCACAAATGTGA [CACACA_site330] | 9.89 |
